PubChem BioAssay (NCI)
The panel holds about 83,000 compounds, 20% with a hit somewhere; the sample as a whole holds those more often.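 Single-concentration screen, 48 h exposure, 96-well plates. Endpoint: percent growth. Below 10 = active.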 A number with no mark means an inactive call. Active and inactive are the calls of the source.

Key:
Assay in all cases: NCI-60 one-dose screen, 48 h (100 = growth as untreated, 0 = no growth, -100 = all killed)
Conditions in all cases: 10 µM unless noted
[1] = tested on: SR leukemia
[2] = tested on: RPMI-8226 leukemia
[3] = tested on: OVCAR-8 ovarian
[4] = tested on: OVCAR-5 ovarian
[5] = tested on: OVCAR-4 ovarian
[6] = tested on: SK-OV-3 ovarian
[7] = tested on: IGROV1 ovarian
[8] = tested on: OVCAR-3 ovarian
[9] = tested on: HS 578T breast
[10] = tested on: NCI/ADR-RES ovarian

SMILES | growth [1] | growth [2] | growth [3] | growth [4] | growth [5] | growth [6] | growth [7] | growth [8] | growth [9] | growth [10]
COc1ccc(-c2cc(Nc3ccnc(N4CCOCC4)n3)on2)cc1 | 31.1% | 25.2% | 37.2% | 46.6% | 62.1% | 43.2% | 43.1% | -17.6% (active) | 18.7% | 10.8%
Fc1ccc(CNc2cccc3[nH]c(C(F)(F)F)nc23)cc1 | 66% | 36.5% | 90.1% | 90.2% | 89.3% | 97.9% | 109% | 76.6% | 82.3% | 100%
CN1CCN(c2nc(NCCCCNc3ccnc4cc(Cl)ccc34)c3ccccc3n2)CC1 | -26.6% (active) | -8.38% (active) | 38.3% | 112% | 68.5% | 104% | 78.2% | 76.6% | 81.1% | 95.3%
COc1ccc2nc(NC(=O)CSc3nnc4n3S(=O)(=O)c3ccccc3N4c3ccccc3)sc2c1 | 66.6% | 66.8% | 51.2% | 94.2% | 91.8% | 100% | 27.7% | 104% | 89.6% | 93.5%
O=C(CN1C(=O)/C(=C/c2ccc(Cl)cc2)SC1=S)NCCCN1CCOCC1 | 97.8% | 96% | 103% | 103% | 93.5% | 97.8% | 108% | 101% | 84.2% | 99.9%
C=CC(COC(c1ccccc1)(c1ccccc1)c1ccccc1)N(CC)CC (stereo not given) | 44.7% | 10.6% | 77% | 66.1% | 67.9% | 75.5% | 62% | 71.9% | 85.7% | 62.4%
O=C1c2ccccc2C(=O)c2c1ccc1[nH]c(-c3cccs3)nc21 | 37.4% | 63.7% | 81.5% | 88.5% | 102% | 107% | 89.7% | 82.8% | 99.2% | 78.7%
Clc1ccc2c(NCCCCNc3nc(N4CCOCC4)nc4ccccc34)ccnc2c1 | -18.9% (active) | -32.2% (active) | 9.88% (active) | 64.8% | -13.1% (active) | 64.5% | 44.9% | -71.2% (active) | 91.8% | 55.6%
Cn1cc(C(=O)c2nc(-c3c[nH]c4ccccc34)no2)c2ccccc21 | 44.1% | 78.9% | 91.1% | 66% | 57.3% | 69.8% | 25.7% | 12.8% | 56.2% | 64.2%
CC(C)(CCCN=C(N)Nc1ccc(Cl)cc1)c1ccc(F)cc1 | -13.6% (active) | 11% | 87.3% | 75.8% | 54.4% | 94.7% | 55.2% | 71.2% | 83.2% | 73.8%
O=C(NCCN1CCOCC1)Nc1ccc(-c2cc3c(Nc4ccc(Oc5cccc(C(F)(F)F)c5)c(Cl)c4)ncnc3s2)cc1 | 4.83% (active) | -14.8% (active) | 41.1% | 36.2% | 39.2% | 24.5% | 28.3% | 41.1% | -3.09% (active) | 77.2%
Clc1ccc2c(NCCNc3nc(N4CCCCC4)nc4ccccc34)ccnc2c1 | -29.5% (active) | -41.6% (active) | -30.5% (active) | 25.4% | 34.2% | -2.73% (active) | 30.4% | -64.7% (active) | 37.9% | 25.4%
CN(C)c1ccc(N=Nc2ccc(Br)cn2)c(O)c1 | 3.15% (active) | 11.9% | 15.5% | 59.6% | 1.05% (active) | 25.9% | 16% | 14.8% | 64% | 12.8%
O=C(N/N=C/c1ccccc1O)c1ccccc1Nc1ccnc(C(F)(F)F)c1 | -13.9% (active) | -22% (active) | 14.9% | 20.6% | 22.4% | 11.4% | 1.57% (active) | 35.7% | 34.3% | 7.23% (active)
Clc1ccc2c(NCCNc3nc(N4CCOCC4)nc4ccccc34)ccnc2c1 | -23.5% (active) | -37% (active) | -25.8% (active) | 51.8% | 3.78% (active) | -37.8% (active) | 48.8% | -75% (active) | -13.9% (active) | 47.9%
Cc1ccc(/C=C2\SC(=S)N(CC(=O)NCCCN3CCOCC3)C2=O)cc1 | 97.2% | 95.9% | 96.4% | 101% | 91.3% | 82.7% | 107% | 102% | 87.4% | 96.5%
NC(=NCCCOc1ccc(Cl)cc1)Nc1ccc(C(F)(F)F)cc1 | -23.7% (active) | -1.68% (active) | 66.3% | 48.4% | 34% | 78.1% | -20.5% (active) | 58.3% | 52.4% | 62.8%
COc1ccc(C2C(C#N)=C(N)Oc3n[nH]c(-c4cccs4)c32)cc1I (stereo not given) | 53.2% | 78.8% | 95% | 107% | 108% | 92.1% | 91.2% | 91.7% | 87.5% | 96.2%
CC1=C[C@H]2c3c(c(O)c(O)c4oc5c(C)cccc5c(=O)c34)[C@H](c3cc(O)c(O)c4oc5c(C)cccc5c(=O)c34)[C@H]2C(C)(C)C1 | 3.62% (active) | 23.4% | 18.1% | 30.4% | 11.3% | 19.1% | 1.21% (active) | 13.8% | -6.09% (active) | 4.23% (active)
CN1CCN(Cc2ccc(NC(=O)c3cncc(C#Cc4cncn5ccnc45)c3)cc2C(F)(F)F)CC1 | 40.8% | 54.9% | 68.8% | 48.4% | 48.5% | 88.9% | 20.4% | 83.8% | 69.6% | 93.6%
COc1cc(C)c(C2C(C#N)=C(N)Oc3n[nH]c(-c4cccs4)c32)cc1C(C)C (stereo not given) | 87.1% | 87.5% | 89.1% | 115% | 103% | 98% | 108% | 109% | 103% | 103%
Cn1ccnc1C(=O)/C=C/c1ccc(CC(=O)Nc2ccccc2)cc1 | -10.7% (active) | -12.5% (active) | -0.35% (active) | 29.6% | 31.4% | 27.3% | 12.7% | -7.34% (active) | 37.2% | 13.5%
COc1ccc(-c2n[nH]nc2-c2csc3ccccc23)cc1OC | 21.3% | 34.8% | 36.9% | 66.2% | 49% | 14.2% | 48.8% | 11.9% | 6.17% (active) | 13.5%
COc1cc(/C=C/c2cc(/C=C/c3ccc(O)c(OC)c3)n(-c3c(C)cccc3C)c(=O)n2)ccc1O | 0.0669% (active) | -27.4% (active) | 0.393% (active) | 9.05% (active) | 3.15% (active) | -37.7% (active) | 9.72% (active) | 5.84% (active) | -4.97% (active) | 12.6%
O=c1cc(CSc2nnc(SCc3cc(=O)oc4c3ccc3ccccc34)o2)c2ccc3ccccc3c2o1 | 91.7% | 99.8% | 94.1% | 99.7% | 111% | 98.8% | 94.9% | 105% | 94.2% | 94.4%
O=c1oc2c(C(F)(F)F)cccc2cc1-c1csc(Nc2ccc(OCCF)cc2)n1 | 6.43% (active) | 15.9% | 4.22% (active) | 67.5% | 40.4% | 15.1% | 21.4% | -21.4% (active) | 22.7% | 17.5%
